From PubChem BioAssay (Tox21)
Values joined by “and” are separate entries in the source; they are usually repeats but may differ in a detail not shown here. Identical values can stand only once. Results filed as inconclusive are left out. Active and inactive are the calls of the source. Calls come from the whole dose curve; as a rule, active = well fitted curve in the direction sought with a large enough effect in the repeat runs; inconclusive = weak or mixed curves; inactive = no such curve, though single readings can be large; an effect the other way counts as inactive or inconclusive.

Columns and labels:
[1] = Caspase-3/7 induction in HepG2 cells by small molecules, qHTS assay (AID 1346978); note: nearly all actives have a fitted effect of over 15% in size
Procedure, shortened: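 Wild-type HepG2 cells, 2,000/well, settled 5 hr at 37 C and 5% CO2, then compound-treated for 17 hr; caspase-3/7 activity read by luminescent Caspase-Glo 3/7 after 30 min at room temperature.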

[2] = Caspase-3/7 induction in CHO-K1 cells by small molecules, qHTS cell viability counter screen (AID 1346979); note: nearly all actives have a fitted effect of over 35% in size
Procedure, shortened: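 To flag cytotoxic compounds, treated CHO-K1 wild-type cells were given CellTiter-Fluor at 16hr and read fluorescently after 1hr at 37C; the caspase-3/7 luminescence was measured in these same wells.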

[3] = Caspase-3/7 induction in CHO-K1 cells by small molecules, qHTS assay (AID 1346980); note: nearly all actives have a fitted effect of over 15% in size
Procedure, shortened: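 Wild-type CHO-K1 cells exposed to compounds for 17hr at 37 C, 5% CO2. Caspase-3/7 activity then measured by Caspase-Glo 3/7 luminescence after 30min at room temperature.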

[4] = Caspase-3/7 induction in HepG2 cells by small molecules, qHTS cell viability counter screen (AID 1346981); note: series mostly up to about 92 µM; nearly all actives have a fitted effect of over 30% in size
Procedure, shortened: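 Wild-type HepG2 cells, 2,000/well, settled 5 hr at 37 C, 5% CO2 before compound addition. Viability read by CellTiter-Fluor fluorescence, reagent added after 16 hr compound exposure, then 1 hr at 37C, in the same wells as the caspase read.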

[5] = target: Nuclear receptor subfamily 1 group I member 2 (Homo sapiens) (UniProt O75469); assay: Human pregnane X receptor (PXR) small molecule agonists, qHTS assay (AID 1346982); note: nearly all actives have a fitted effect of over 35% in size; note: potency is the fitted concentration of half-maximal effect
Procedure, shortened: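 PXR-Luc HepG2 reporter cells (CYP3A4-driven luciferase) in 5% charcoal-stripped FBS medium, plated 5 h before compound addition, then treated 24 h at 37C. Luciferase read by ONE-Glo luminescence after 30 min at room temperature.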

[6] = target: Cytochrome P450 2D6 (Homo sapiens) (UniProt P10635); assay: Cytochrome P450 Family 2 Subfamily D Member 6 (CYP2D6) small molecule antagonists: luciferase reporter qHTS assay (AID 1671196); note: nearly all actives have a fitted effect of over 50% in size; note: potency is the fitted concentration of half-maximal effect; for activity change, negative = inhibition: series mostly up to about 120 µM
Procedure, shortened: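 Cell-free P450-Glo system: CYP2D6 with proluciferin substrate was pre-incubated with compound for 10 min, then reacted with NADPH regeneration for 1 h at room temperature. Luciferin product was detected after 20 min, and data were reported as relative luminescence units.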

[7] = target: Cytochrome P450 2C19 (Homo sapiens) (UniProt P33261); assay: Cytochrome P450 Family 2 Subfamily C Member 19 (CYP2C19) small molecule antagonists: luciferase reporter qHTS assay (AID 1671197); note: nearly all actives have a fitted effect of over 65% in size; note: potency is the fitted concentration of half-maximal effect; for activity change, negative = inhibition: series mostly up to about 120 µM
Procedure, shortened: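 CYP2C19 P450-Glo, 1536-well qHTS. Cpd + enzyme/proluciferin substrate 10 min RT; + NADPH regen, 37C 1 h; stop with luciferin detection reagent, 20 min RT, luminescence (RLU). Pos ctrl ketoconazole.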

[8] = target: Cytochrome P450 2C9 (Homo sapiens) (UniProt P11712); assay: Cytochrome P450 Family 2 Subfamily C Member 9 (CYP2C9) small molecule antagonists: luciferase reporter qHTS assay (AID 1671198); note: nearly all actives have a fitted effect of over 50% in size; note: potency is the fitted concentration of half-maximal effect; for activity change, negative = inhibition: series mostly up to about 120 µM
Procedure, shortened: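 P450-Glo proluciferin substrate with CYP2C9 enzyme; 10 min RT preincubation, then NADPH regeneration 1 h at 37C; luciferin detection reagent 20 min RT, luminescence in relative luminescence units.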

[9] = target: Cytochrome P450 1A2 (Homo sapiens) (UniProt P05177); assay: Cytochrome P450 Family 1 Subfamily A Member 2 (CYP1A2) small molecule antagonists: luciferase reporter qHTS assay (AID 1671199); note: nearly all actives have a fitted effect of over 50% in size; note: potency is the fitted concentration of half-maximal effect; for activity change, negative = inhibition: series mostly up to about 120 µM
Procedure, shortened: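 P450-Glo CYP1A2 enzyme–proluciferin substrate mix with compound 10 min at room temperature, then NADPH regeneration 1 h at room temperature. Luciferin detection reagent added, luminescence read after 20 min; furafylline positive control.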

[10] = target: Voltage-gated inwardly rectifying potassium channel KCNH2 (Homo sapiens) (UniProt Q12809); assay: Human Ether-a-go-go-Related Gene (hERG) channel small molecule antagonists: fluorescence cell-based qHTS assay (AID 1671200); note: nearly all actives have a fitted effect of over 50% in size; note: potency is the fitted concentration of half-maximal effect;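 for activity change, negative = inhibition: hERG-expressing U2OS cells given a thallium stimulus after FluxOR II dye loading; series mostly up to about 77 µM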
Procedure, shortened: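 Measured: Tl+ flux via fluorescence (480/540 nm) in hERG-expressing U2OS cells after 1 h dye loading at room temperature.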

[11] = target: Cytochrome P450 3A4 (Homo sapiens) (UniProt P08684); assay: Cytochrome P450 Family 3 Subfamily A Member 4 (CYP3A4) small molecule antagonists: luciferase reporter qHTS assay (AID 1671201); note: nearly all actives have a fitted effect of over 50% in size; note: potency is the fitted concentration of half-maximal effect; for activity change, negative = inhibition: series mostly up to about 120 µM
Procedure, shortened: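 Setup: enzyme-substrate mix, compound pin transfer, 10 min RT. Reaction: NADPH regeneration solution, 1 h RT. Readout: detection reagent stops turnover, luminescence measured after 20 min, expressed in relative luminescence units.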

[12] = target: Nuclear receptor subfamily 1 group I member 2 (Rattus norvegicus) (UniProt Q9R1A7); assay: Rat pregnane X receptor (rPXR) activation by small molecules, qHTS assay (AID 1346983); conditions: rPXR luciferase reporter cells, One-Glo luminescence, 24 h; max activation: hits give high values; note: nearly all actives have a fitted effect of over 20% in size
Procedure, shortened: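 Cell-based rPXR activation assay: rPXR cells, 2,000 per well, rested 5hr at 37 C, then exposed to compounds in DMSO for 24 hr at 37 C. Luciferase activity read by One-Glo luminescence after 30 min at room temperature.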

[13] = Human pregnane X receptor (PXR) small molecule agonists, qHTS cell viability counter screen (AID 1346977); note: nearly all actives have a fitted effect of over 50% in size
Procedure, shortened: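 Readout is CellTiter-Fluor fluorescence from PXR-Luc HepG2 cells. Plated cells rested 5hr, then were treated with compounds for 24hr at 37C and 5% CO2, with reagent present during the last hour.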

[14] = target: Nuclear receptor subfamily 1 group I member 2 (Homo sapiens) (UniProt O75469); assay: Human pregnane X receptor (PXR) activation by small molecules, qHTS assay (AID 1346985); note: nearly all actives have a fitted effect of over 40% in size
Procedure, shortened: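 DPX-2 cells (HepG2 co-transfected with a PXR response element and a CYP3A4-promoter luciferase construct) were seeded at 2,000 per well, rested 5 hr at 37C, then exposed to DMSO-dissolved compounds for 24 hr. Activation was read as luciferase luminescence.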
% is set by controls: 0 for no effect and ±100 for the full control effect.

Sequence of Cytochrome P450 1A2 (Homo sapiens) (P05177 whole entry, looked up): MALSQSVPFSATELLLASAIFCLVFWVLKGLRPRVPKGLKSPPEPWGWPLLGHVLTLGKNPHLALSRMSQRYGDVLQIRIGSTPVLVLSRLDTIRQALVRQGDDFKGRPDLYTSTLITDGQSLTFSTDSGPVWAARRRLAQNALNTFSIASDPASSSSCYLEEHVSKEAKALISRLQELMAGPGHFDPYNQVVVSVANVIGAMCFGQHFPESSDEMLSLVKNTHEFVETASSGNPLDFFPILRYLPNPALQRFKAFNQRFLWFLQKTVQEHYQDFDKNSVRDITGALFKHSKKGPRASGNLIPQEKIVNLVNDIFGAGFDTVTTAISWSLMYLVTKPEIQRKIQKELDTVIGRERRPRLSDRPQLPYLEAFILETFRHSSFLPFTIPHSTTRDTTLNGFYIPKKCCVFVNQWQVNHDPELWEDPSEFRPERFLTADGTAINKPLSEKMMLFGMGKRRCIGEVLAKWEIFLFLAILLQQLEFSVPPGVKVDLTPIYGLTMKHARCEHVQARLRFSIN
Sequence of Nuclear receptor subfamily 1 group I member 2 (Homo sapiens) (O75469 whole entry, looked up): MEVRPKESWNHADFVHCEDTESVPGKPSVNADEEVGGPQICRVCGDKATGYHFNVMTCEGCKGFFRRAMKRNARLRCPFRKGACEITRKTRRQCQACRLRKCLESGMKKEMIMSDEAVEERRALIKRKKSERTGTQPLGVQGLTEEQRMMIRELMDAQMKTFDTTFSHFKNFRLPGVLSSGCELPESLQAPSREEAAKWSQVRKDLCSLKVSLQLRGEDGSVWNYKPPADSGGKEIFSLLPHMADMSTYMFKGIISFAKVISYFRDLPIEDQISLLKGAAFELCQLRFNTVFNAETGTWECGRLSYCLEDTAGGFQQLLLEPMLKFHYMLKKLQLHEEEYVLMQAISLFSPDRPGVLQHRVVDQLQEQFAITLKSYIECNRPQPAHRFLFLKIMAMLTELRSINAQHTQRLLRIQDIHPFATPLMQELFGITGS
Sequence of Voltage-gated inwardly rectifying potassium channel KCNH2 (Homo sapiens) (Q12809 whole entry, looked up): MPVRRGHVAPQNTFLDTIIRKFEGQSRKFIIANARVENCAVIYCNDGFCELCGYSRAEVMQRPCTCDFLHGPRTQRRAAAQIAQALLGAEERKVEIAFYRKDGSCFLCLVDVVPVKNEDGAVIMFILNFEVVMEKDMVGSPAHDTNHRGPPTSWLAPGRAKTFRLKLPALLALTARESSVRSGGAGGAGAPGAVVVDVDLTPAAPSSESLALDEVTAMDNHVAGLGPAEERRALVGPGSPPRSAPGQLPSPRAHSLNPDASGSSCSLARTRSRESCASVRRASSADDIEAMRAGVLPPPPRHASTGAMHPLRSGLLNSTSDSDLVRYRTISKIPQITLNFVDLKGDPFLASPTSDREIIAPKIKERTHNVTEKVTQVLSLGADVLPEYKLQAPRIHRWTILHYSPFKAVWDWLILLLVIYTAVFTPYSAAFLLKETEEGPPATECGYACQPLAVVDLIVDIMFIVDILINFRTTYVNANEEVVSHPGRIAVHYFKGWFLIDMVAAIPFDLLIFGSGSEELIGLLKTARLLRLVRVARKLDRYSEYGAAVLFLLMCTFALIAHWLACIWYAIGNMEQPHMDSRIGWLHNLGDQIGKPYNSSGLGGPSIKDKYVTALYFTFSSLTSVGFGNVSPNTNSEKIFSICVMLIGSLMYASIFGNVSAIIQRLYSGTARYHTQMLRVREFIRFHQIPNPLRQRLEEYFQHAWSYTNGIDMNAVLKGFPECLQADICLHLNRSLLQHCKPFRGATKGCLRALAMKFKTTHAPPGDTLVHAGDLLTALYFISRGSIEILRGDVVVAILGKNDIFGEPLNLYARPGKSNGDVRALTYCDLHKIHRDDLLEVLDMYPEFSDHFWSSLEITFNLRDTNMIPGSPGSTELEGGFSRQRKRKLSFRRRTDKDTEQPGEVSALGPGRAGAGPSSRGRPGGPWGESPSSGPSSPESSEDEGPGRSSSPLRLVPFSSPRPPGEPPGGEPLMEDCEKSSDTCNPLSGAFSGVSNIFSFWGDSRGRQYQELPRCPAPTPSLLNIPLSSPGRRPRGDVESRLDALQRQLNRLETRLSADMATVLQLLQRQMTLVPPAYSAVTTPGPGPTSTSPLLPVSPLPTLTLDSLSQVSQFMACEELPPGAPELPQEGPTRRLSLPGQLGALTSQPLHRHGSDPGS
Sequence of Cytochrome P450 3A4 (Homo sapiens) (P08684 whole entry, looked up): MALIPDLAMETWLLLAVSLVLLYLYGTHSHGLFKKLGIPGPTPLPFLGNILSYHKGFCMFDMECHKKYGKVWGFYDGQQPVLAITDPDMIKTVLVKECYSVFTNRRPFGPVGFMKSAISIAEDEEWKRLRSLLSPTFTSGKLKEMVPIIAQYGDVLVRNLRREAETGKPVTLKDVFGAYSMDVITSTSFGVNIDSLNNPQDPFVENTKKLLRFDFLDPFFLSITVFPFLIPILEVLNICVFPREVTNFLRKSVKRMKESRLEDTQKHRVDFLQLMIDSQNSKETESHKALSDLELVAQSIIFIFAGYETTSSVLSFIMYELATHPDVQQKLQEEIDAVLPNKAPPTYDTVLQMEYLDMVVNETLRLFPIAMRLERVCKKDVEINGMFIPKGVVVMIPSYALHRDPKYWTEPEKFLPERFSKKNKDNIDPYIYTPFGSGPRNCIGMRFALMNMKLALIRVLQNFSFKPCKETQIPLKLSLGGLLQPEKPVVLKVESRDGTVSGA
Sequence of Cytochrome P450 2D6 (Homo sapiens) (P10635 whole entry, looked up): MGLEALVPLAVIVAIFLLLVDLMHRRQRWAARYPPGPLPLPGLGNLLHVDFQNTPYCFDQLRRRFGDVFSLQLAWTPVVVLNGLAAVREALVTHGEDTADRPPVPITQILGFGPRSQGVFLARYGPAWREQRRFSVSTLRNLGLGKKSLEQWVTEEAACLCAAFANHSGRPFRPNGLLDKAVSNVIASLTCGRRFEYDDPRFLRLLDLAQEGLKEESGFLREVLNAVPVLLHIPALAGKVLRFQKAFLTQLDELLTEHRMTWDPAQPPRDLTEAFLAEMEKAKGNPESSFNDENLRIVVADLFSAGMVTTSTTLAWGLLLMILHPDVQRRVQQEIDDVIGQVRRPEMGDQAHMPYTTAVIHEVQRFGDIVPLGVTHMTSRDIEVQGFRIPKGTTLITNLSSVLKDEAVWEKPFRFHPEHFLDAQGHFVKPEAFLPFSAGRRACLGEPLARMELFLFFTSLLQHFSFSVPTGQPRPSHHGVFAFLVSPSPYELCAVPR
Sequence of Cytochrome P450 2C9 (Homo sapiens) (P11712 whole entry, looked up): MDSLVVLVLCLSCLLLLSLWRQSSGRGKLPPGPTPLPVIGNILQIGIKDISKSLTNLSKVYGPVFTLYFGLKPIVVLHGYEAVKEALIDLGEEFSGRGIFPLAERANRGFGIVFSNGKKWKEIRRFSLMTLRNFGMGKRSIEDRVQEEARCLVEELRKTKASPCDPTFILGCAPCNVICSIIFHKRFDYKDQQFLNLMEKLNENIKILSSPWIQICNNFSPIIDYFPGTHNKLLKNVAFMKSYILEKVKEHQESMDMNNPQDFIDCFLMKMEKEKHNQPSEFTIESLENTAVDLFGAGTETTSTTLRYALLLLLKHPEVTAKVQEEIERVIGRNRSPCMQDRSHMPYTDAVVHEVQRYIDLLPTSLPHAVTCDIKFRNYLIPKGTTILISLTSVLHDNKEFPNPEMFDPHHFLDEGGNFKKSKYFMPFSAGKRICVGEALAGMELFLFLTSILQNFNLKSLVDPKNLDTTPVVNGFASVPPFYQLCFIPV
Sequence of Cytochrome P450 2C19 (Homo sapiens) (P33261 whole entry, looked up): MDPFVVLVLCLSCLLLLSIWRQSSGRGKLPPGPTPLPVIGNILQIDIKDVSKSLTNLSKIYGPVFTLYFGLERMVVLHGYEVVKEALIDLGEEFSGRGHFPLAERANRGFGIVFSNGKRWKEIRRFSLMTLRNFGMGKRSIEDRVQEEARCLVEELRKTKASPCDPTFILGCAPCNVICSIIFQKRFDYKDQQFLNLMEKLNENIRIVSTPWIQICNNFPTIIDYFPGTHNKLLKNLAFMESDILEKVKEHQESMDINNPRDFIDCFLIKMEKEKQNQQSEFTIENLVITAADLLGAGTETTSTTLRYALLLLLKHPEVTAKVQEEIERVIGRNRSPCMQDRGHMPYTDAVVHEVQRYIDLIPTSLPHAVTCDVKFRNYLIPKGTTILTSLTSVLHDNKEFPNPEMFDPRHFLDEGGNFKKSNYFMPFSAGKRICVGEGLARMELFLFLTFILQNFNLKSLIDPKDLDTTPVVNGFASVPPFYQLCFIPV
Sequence of Nuclear receptor subfamily 1 group I member 2 (Rattus norvegicus) (Q9R1A7 whole entry, looked up): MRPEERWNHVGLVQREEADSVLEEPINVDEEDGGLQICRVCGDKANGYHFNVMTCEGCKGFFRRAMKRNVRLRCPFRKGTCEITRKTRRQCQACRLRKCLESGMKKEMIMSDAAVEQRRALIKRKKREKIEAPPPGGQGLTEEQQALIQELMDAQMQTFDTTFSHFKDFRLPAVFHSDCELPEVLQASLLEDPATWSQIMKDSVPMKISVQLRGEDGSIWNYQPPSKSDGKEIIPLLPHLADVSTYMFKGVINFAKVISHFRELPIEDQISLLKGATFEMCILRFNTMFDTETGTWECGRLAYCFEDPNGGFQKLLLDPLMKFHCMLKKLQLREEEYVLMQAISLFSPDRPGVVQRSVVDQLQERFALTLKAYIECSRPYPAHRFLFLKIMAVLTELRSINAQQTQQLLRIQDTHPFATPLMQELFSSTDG

CC1CN(c2cc3c(cc2F)c(=O)c(C(=O)O)cn3-c2ccc(F)cc2F)CCN1 (stereo unspecified)
inactive: caspase activation [1] -0.856% [at 8.39 µM] | activity change, negative = cytotoxicity [2] -1.36% [at 8.39 µM] | caspase-3/7 activation [3] -0.241% [at 8.39 µM] | activity change, negative = cytotoxicity [4] -2.3% [at 8.39 µM] | activation [5] -2.46% [at 8.39 µM] | activity change, negative = inhibition [6] -0.211% [at 10.5 µM] | activity change, negative = inhibition [7] 31.4% [at 10.5 µM] | activity change, negative = inhibition [8] 2.17% [at 10.5 µM] | activity change, negative = inhibition [9] 1.79% [at 10.5 µM] | activity change, negative = inhibition [10] 3.92% [at 6.97 µM] | activity change, negative = inhibition [11] 4.32% [at 10.5 µM]

CCCOCCOCCO
inactive: Potency [1] | Potency [2] | outcome [3] | Potency [4] | Potency [5] | Potency [6] | Potency [7] | Potency [8] | Potency [9] | Potency [11]

CCc1cccc(N(C)C(N)=Nc2cccc3ccccc23)c1
inactive: Potency [1] | Potency [2] | outcome [3] | Potency [4] | max activation [12] -1.24%

CCCC1C(CC)=CC(CC)=CN1c1ccccc1 (stereo unspecified)
inactive: Potency [1] | Potency [2] | outcome [3] | Potency [4]
active: Potency [5] 24.3 µM | Potency [6] 20 µM | Potency [7] 2 µM | Potency [8] 17.8 µM | Potency [9] 11.2 µM | Potency [11] 31.7 µM

Oc1ccc(Nc2ccccc2)cc1
inactive: Potency [13] | Potency [1] | outcome [3] | Potency [4] | Potency [11]
active: Potency [5] 54.5 µM | Potency [6] 63.3 µM | Potency [7] 20 µM | Potency [8] 28.3 µM | Potency [9] 31.7 µM

OC/C(Br)=C(\Br)CO
active: Potency [6] 35.3 µM | Potency [7] 31.5 µM
inactive: Potency [1] | Potency [2] | outcome [3] | Potency [4] | Potency [5] | Potency [8] | Potency [10] | Potency [11]

O=C1OCCN1/N=C/c1ccc([N+](=O)[O-])o1
inactive: Potency [1] | outcome [3] | Potency [4] | Potency [5] | max activation [12] -6.39% | Potency [14]

CSc1ccc(Oc2ccc(S(N)(=O)=O)cc2CN(C)C)cc1C
active: Potency [5] 19.3 µM | Potency [7] 35.6 µM | Potency [9] 63.3 µM | Potency [10] 6.92 µM
inactive: Potency [1] | outcome [3] | Potency [4] | Potency [11]

Nc1ccc(C(=O)OCCCOC(=O)c2ccc(N)cc2)cc1
active: Potency [5] 54.5 µM | Potency [6] 39.9 µM | Potency [7] 17.8 µM | Potency [8] 7.1 µM | Potency [9] 7.1 µM | Potency [11] 2.24 µM
inactive: Potency [13] | Potency [1] | outcome [3] | Potency [4]

CCC(=O)OC/C=C/c1ccccc1
inactive: Potency [1] | Potency [2] | outcome [3] | Potency [4] | Potency [5] | Potency [6] | Potency [10] | Potency [11]
active: Potency [7] 35.6 µM and 71 µM | Potency [8] 39.9 µM | Potency [9] 63.3 µM
